# Laboratory results: PubChem BioAssay (Tox21)
# Records with an inconclusive call do not appear. Where a call stands in place of a potency, no number is given. Unmarked numbers belong to inactive results. Calls of active or inactive are those of the source. Unless noted, the call rests on the fitted dose curve; in most records, active means well fitted curve in the direction sought with a large enough effect in the repeat runs; inconclusive means weak or mixed curves; inactive means no such curve, though single readings can be large; an effect the other way counts as inactive or inconclusive.
# Columns and labels:
# [1] = qHTS assay to identify small molecule antagonists of the vitamin D receptor (VDR) signaling pathway - cell viability counter screen (AID 743225); further: nearly all actives have a fitted effect of over 50% in size
# Method in brief: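 In this counter screen, VDR-bla HEK 293T cells receive test compound plus 3 nM final calcitriol for 16 h at 37C. Room-temperature steps of 2 h with the beta-lactamase substrate, then 30 min with CellTiter-Glo, precede the luminescence read.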
# [2] = qHTS assay to identify small molecule agonists of the NFkB signaling pathway - cell viability counter screen (AID 1159515; calls by dose curve; further: series mostly up to about 61 µM; nearly all actives have a fitted effect of over 55% in size)
# Method in brief: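 NFkB-bla ME-180 cells, 2,000/well, were plated overnight at 37 C, 5% CO2, then exposed to compounds in DMSO for 5 hr. After the bla FRET read, CellTiter-Glo was added to the same wells; luminescence was read after 30 min at room temperature.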
# [3] = qHTS assay to identify small molecule agonists of the endoplasmic reticulum stress response signaling pathway (AID 1159516; active means well fitted activation curve with a large enough effect in the signal ratio in the repeat runs, not every such curve was filed as active; the % refers to the signal ratio)
# Method in brief: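 CellSensor ESRE-bla HeLa cells, carrying a beta-lactamase reporter driven by the ER stress response element, were plated overnight and exposed to compounds for 5 hr at 37 C. Reporter activity was read as FRET substrate fluorescence after 2 hr at room temperature.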
# [4] = qHTS assay to identify small molecule agonists of the endoplasmic reticulum stress response signaling pathway - cell viability counter screen (AID 1159517; calls by dose curve; further: series mostly up to about 61 µM; nearly all actives have a fitted effect of over 50% in size)
# Method in brief: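 Luminescence readout: CellTiter-Glo, 30 min RT, same wells as the ESRE-bla reporter read. HeLa ESRE-bla, 1,500 cells/well, o/n 37 C; cpd 5 hr 37 C/5% CO2.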
# [5] = qHTS assay to identify small molecule antagonists of the retinoid-related orphan receptor gamma (ROR-gamma) signaling pathway - cell viability counter screen (AID 1159520); further: nearly all actives have a fitted effect of over 50% in size
# Method in brief: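 Tet-on ROR gamma CHO cells (1,000/well) were plated 4 hr, given compounds in DMSO for 2 hr at 37 C, then induced with 1 uM final doxycycline for 16 hr. Viability was read as ATP by CellTiter-Glo luminescence after 30 min.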
# [6] = molecular target: Nuclear receptor ROR-gamma (Homo sapiens) (UniProt P51449); assay: qHTS assay to identify small molecule antagonists of the retinoid-related orphan receptor gamma (ROR-gamma) signaling pathway (AID 1159521;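 further: CHO cells with doxycycline inducible ROR-gamma driving an RORE luciferase reporter; top concentration of the series differs between compounds; nearly all actives have a fitted effect of over 50% in size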)
# Method in brief: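 Screening format: cell-based luciferase reporter in CHO cells with doxycycline-inducible RORγ. Compound pre-exposure lasts 2 h, doxycycline is 1 uM final, induction runs 16 h at 37 C, and ONE-Glo luminescence is read.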
# [7] = qHTS assay to identify small molecule agonists of the AP-1 signaling pathway - cell viability counter screen (AID 1159525; calls by dose curve; further: nearly all actives have a fitted effect of over 55% in size)
# Method in brief: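 ME-180 AP-1-bla, 2500 cells/well, Opti-MEM + 0.5% dialyzed FBS; overnight 37 °C; cpd 15-pt titration, 5 h 37 °C; CellTiter-Glo 30 min RT; luminescence read; normalised to TOAB and DMSO controls.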
# [8] = qHTS assay to identify small molecule agonists of the AP-1 signaling pathway (AID 1159526; calls by dose curve)
# [9] = molecular target: Retinoic acid receptor RXR-alpha (Homo sapiens) (UniProt P19793); assay: qHTS assay to identify small molecule agonists of the RXR signaling pathway (AID 1159527; calls by dose curve; further: nearly all actives have a fitted effect of over 35% in size)
# Sequence of Retinoic acid receptor RXR-alpha (Homo sapiens) (P19793 whole entry, looked up): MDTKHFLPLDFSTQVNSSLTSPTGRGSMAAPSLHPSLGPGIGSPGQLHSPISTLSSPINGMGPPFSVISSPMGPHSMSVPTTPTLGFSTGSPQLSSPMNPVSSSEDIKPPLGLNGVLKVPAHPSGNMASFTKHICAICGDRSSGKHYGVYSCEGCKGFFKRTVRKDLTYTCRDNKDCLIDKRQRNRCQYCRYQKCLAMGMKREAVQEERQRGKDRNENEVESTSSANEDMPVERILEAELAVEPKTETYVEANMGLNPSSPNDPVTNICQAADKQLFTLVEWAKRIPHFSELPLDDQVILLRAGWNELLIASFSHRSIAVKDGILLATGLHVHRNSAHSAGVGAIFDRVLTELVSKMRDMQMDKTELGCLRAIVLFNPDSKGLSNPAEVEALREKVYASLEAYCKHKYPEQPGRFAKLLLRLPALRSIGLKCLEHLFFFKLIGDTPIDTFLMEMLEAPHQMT
# Method in brief: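 Fluorescence ratio readout (460 vs 530 nm) from GeneBLAzer RXR-alpha HEK 293T cells after 16 hr compound treatment; cells seeded 5 hr beforehand in low-serum, charcoal-stripped medium.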
# [10] = qHTS assay to identify small molecule agonists of the RXR signaling pathway - cell viability counter screen (AID 1159529)
# Method in brief: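 Viability read-out for the RXR-alpha agonist qHTS: luminescent CellTiter-Glo signal after 30 min at RT. HEK 293T bla reporter cells, 2% charcoal-stripped FBS, 16 hr compound incubation; tetraoctyl ammonium bromide as cytotoxic control.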
# [11] = qHTS assay to identify small molecule antagonists of the retinoid acid receptor (RAR) signaling pathway - cell viability counter screen (AID 1159551); further: nearly all actives have a fitted effect of over 35% in size
# Method in brief: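 C3RL4 cells were seeded overnight at 37 C, then treated with compounds plus 1 uM (final) retinol for 6 h at 37 C. Viability was read as ATP by CellTiter-Glo luminescence after 30 min at room temperature.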
# [12] = qHTS assay to identify small molecule antagonists of the retinoic acid receptor (RAR) signaling pathway (AID 1159552; further: nearly all actives have a fitted effect of over 50% in size)
# Method in brief: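 Using a RARE-driven luciferase construct in C3RL4 cells, retinol at 1 uM final provided the agonist stimulus while compounds were co-applied. After 6 hours at 37 C, luminescence was recorded to flag inhibitors of retinol signaling.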
# [13] = qHTS assay to identify small molecule agonists of the retinoic acid receptor (RAR) signaling pathway (AID 1159553); further: potency means the concentration at half of the fitted maximal effect
# Method in brief: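 C3RL4 cells carrying a RARE luciferase reporter were plated overnight at 37 C, then exposed to compounds in DMSO for 6 hr at 37 C and 5% CO2. Luminescence was read 30 min after luciferase reagent addition at room temperature.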
# [14] = qHTS assay to identify small molecule antagonists of the estrogen related receptor (ERR) signaling pathway from Tox21 library - cell viability counter screen (AID 1224834); further: nearly all actives have a fitted effect of over 30% in size
# Method in brief: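 ERR reporter cells were plated 6 h before compound addition, then exposed to test compounds in DMSO for 17.5 h at 37 C. Viability was read as CellTiter-Fluor fluorescence after a 30-minute incubation at 37 C.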
# [15] = molecular target: Luciferin 4-monooxygenase (Photinus pyralis) (UniProt P08659); assay: qHTS assay to identify small molecule inhibitors of firefly luciferase (AID 1224835); further: nearly all actives have a fitted effect of over 25% in size; further: potency means the concentration at half of the fitted maximal effect
# Sequence of Luciferin 4-monooxygenase (Photinus pyralis) (P08659 whole entry, looked up): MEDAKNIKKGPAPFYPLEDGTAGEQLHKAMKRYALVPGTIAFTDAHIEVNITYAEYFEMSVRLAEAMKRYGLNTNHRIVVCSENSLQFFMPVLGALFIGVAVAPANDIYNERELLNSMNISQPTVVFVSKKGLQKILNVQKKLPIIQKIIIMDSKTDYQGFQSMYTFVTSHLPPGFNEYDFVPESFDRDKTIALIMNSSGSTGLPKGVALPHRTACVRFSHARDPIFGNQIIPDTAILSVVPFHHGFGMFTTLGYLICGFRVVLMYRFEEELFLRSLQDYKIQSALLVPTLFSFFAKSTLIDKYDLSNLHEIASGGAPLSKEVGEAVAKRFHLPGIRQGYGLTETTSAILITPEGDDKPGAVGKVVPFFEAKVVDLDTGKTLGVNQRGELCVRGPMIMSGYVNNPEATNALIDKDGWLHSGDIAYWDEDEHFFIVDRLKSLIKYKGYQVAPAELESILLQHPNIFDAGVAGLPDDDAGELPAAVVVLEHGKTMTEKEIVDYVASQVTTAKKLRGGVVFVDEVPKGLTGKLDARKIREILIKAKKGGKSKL
# Method in brief: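 Quantitative HTS format; KM concentrations of both substrates. Purified P. pyralis FLuc activity quantified from luminescence images.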
# [16] = qHTS assay to identify small molecule agonists of the constitutive androstane receptor (CAR) signaling pathway - cell viability counter screen (AID 1224836); further: series mostly up to about 92 µM; nearly all actives have a fitted effect of over 45% in size
# Method in brief: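 Multiplexed viability check: HepG2-CYP2B6-hCAR cells, 15-point compound dosing, 0.75 uM PK11195 final, 23 h at 37 C, CellTiter-Fluor fluorescence.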
# [17] = qHTS assay to identify small molecule antagonists of the constitutive androstane receptor (CAR) signaling pathway - cell viability counter screen (AID 1224837); further: series mostly up to about 92 µM; nearly all actives have a fitted effect of over 45% in size
# Method in brief: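 HepG2 cells stably expressing hCAR and a CYP2B6-2.2kb reporter were plated and pre-incubated 4 hr at 37 C/5% CO2, then given compounds at 15 concentrations plus 50 nM CITCO (final). After 23 hr, viability was read by CellTiter-Fluor fluorescence.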
# [18] = qHTS assay to identify small molecule antagonists of the estrogen related receptor signaling pathway with the pleiotropic PPARgamma coactivator (PGC) from Tox21 10K library - cell viability counter screen (AID 1224840; active means well fitted cell-killing curve with a large enough effect in the repeat runs, not every such curve was filed as active; further: nearly all actives have a fitted effect of over 40% in size)
# Method in brief: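 PGC/ERR cells were seeded at 2,000 cells/well and left 6 hours at 37 C/5% CO2 before pin-tool addition of compounds in DMSO. After 17.5 hours at 37 C, CellTiter-Fluor was added and fluorescence read 30 minutes later.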
# [19] = molecular target: Nuclear receptor subfamily 1 group I member 3 (Homo sapiens) (UniProt Q14994); assay: qHTS assay to identify small molecule antagonists of the constitutive androstane receptor (CAR) signaling pathway (AID 1224838); further: nearly all actives have a fitted effect of over 40% in size
# Sequence of Nuclear receptor subfamily 1 group I member 3 (Homo sapiens) (Q14994 whole entry, looked up): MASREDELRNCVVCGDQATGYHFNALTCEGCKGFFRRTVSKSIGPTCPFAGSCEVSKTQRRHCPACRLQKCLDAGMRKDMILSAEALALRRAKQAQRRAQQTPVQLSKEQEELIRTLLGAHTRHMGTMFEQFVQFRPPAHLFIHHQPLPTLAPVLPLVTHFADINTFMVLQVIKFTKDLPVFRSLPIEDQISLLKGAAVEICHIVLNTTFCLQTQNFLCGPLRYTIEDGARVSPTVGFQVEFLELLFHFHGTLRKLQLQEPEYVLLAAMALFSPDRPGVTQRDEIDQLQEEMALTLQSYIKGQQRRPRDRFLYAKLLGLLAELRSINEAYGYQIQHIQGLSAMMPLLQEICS
# Method in brief: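 HepG2 cells stably co-transfected with hCAR and a CYP2B6-2.2kb luciferase reporter were seeded 4 h before compound addition at 15 concentrations. Cells were stimulated with 50 nM CITCO (final) for 24 h at 37 C; luciferase luminescence was then read.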
SMILES,outcome [1],outcome [2],Potency [3],outcome [4],outcome [5],outcome [6],outcome [7],Potency [8],Potency [9],Potency [10],outcome [11],outcome [12],Potency [13],outcome [14],Potency [15],outcome [16],outcome [17],outcome [18],outcome [19]
NNC(=O)CCCCC(=O)NN,inactive,inactive,inactive,inactive,inactive,inactive,inactive,inactive,inactive,inactive,inactive,inactive,inactive,inactive,inactive,inactive,inactive,inactive,
CCCCCCCCCCCC(C)=O,inactive,inactive,inactive,inactive,inactive,inactive,inactive,inactive,inactive,inactive,inactive,inactive,inactive,inactive,inactive,inactive,inactive,inactive,
C=C(C)C(=O)OCCCC,inactive,inactive,inactive,inactive,inactive,inactive,inactive,inactive,inactive,inactive,inactive,inactive,inactive,inactive,inactive,inactive,inactive,inactive,
CNCCc1ccccn1,inactive,inactive,inactive,inactive,inactive,inactive,inactive,inactive,inactive,inactive,inactive,inactive,inactive,inactive,inactive,inactive,inactive,inactive,
O=C(O)CCCCCCCCCC(=O)O,inactive,inactive,inactive,inactive,inactive,inactive,inactive,inactive,inactive,inactive,inactive,inactive,inactive,inactive,inactive,inactive,inactive,inactive,
CC1(C)CC(N)CC(C)(C)N1,inactive,inactive,inactive,inactive,inactive,inactive,inactive,inactive,inactive,inactive,,inactive,inactive,inactive,inactive,inactive,inactive,inactive,inactive
COc1ccc2cc(CCC(C)=O)ccc2c1,inactive,inactive,inactive,inactive,inactive,inactive,inactive,inactive,inactive,inactive,,inactive,3.35 µM (active),inactive,13.8 µM (active),inactive,inactive,inactive,
COc1cc(S(N)(=O)=O)cc(C(=O)O)c1OC,,inactive,inactive,inactive,inactive,inactive,inactive,inactive,inactive,inactive,,inactive,inactive,inactive,inactive,inactive,inactive,inactive,
